# Legend:
# DRAK1 = tested on: T1, DRAK1
# T1 construct: gene STK17A
# 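Also: kd values determined as follow-up on hits from a single-replicate KINOMEscan panel screen.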
smiles,measurement,setting,value
CC(C)(C)OC(=O)NC1CCCN(c2cc(-c3ccc4c(N)n[nH]c4c3)nc(N)n2)C1 (stereo not drawn) [GSK2286096],Kd,DRAK1,0.13 µM
same,Kd,DYRK1B,> 10 µM
same,Kd,DYRK2,0.44 µM
same,Kd,EPHB2,> 10 µM
Fc1cccc(COc2ccc(Nc3ncnc4cc[nH]c34)cc2Cl)c1,Kd,EGFR,0.0013 µM
same,Kd,ERBB2,0.0022 µM
same,Kd,ERBB4,0.32 µM
Fc1cccc(COc2ccc(Nc3ncnc4nn5ccccc5c34)cc2Cl)c1 [GW689066],Kd,DRAK1,> 10 µM
same,Kd,ERBB2,0.024 µM
same,Kd,ERBB4,0.16 µM
COc1cc2c(Nc3cccc(NC(=O)c4ccccc4)c3)ncnc2cc1OCCCN1CCOCC1 [GSK223810],Kd,EGFR,1.4 µM
Nc1nc(-c2ccc3c(N)n[nH]c3c2)cc(N2CCCCC2)n1 [GSK2228768],Kd,DRAK1,0.11 µM
CC(C)(C)c1ccc(-n2cnc3c(N)ncnc32)cc1 [SKF-97263],Kd,DRAK1,0.45 µM
N#Cc1ccc(Oc2ccc(Nc3ncnc4cc[nH]c34)cc2Cl)cc1,Kd,EGFR,0.097 µM
COc1cc2ncnc(Nc3ccc(OCc4ccccc4Br)c(Cl)c3)c2cc1OC.Cl [GI261590],Kd,EGFR,0.0024 µM
same,Kd,ERBB2,0.017 µM
same,Kd,ERBB4,0.027 µM
Cl.Fc1ccccc1COc1ccc(Nc2ncnc3ccc(-c4nnc(C(F)(F)F)o4)cc23)cc1Cl [GW424170],Kd,EGFR,0.043 µM
same,Kd,ERBB2,0.11 µM
Nc1n[nH]c2nnc(-c3ccccc3)cc12 [SB-517389],Kd,DYRK1B,7 µM
same,Kd,EPHB2,> 10 µM
Cn1ccc2ncnc(Nc3ccc(Oc4cccc(Cl)c4)c(Cl)c3)c21,Kd,EGFR,0.0043 µM
same,Kd,EPHA7,> 10 µM
same,Kd,EPHA8,> 10 µM
same,Kd,ERBB2,0.0012 µM
same,Kd,ERBB4,0.074 µM
Clc1cc(Nc2ncnc3cc[nH]c23)ccc1OCc1ccccn1,Kd,EGFR,0.0084 µM
same,Kd,ERBB2,0.009 µM
Oc1ccc2ncnc(Nc3ccc(OCc4ccccc4)cc3)c2c1 [GI262866],Kd,EGFR,0.0093 µM
same,Kd,ERBB2,0.027 µM

# From publication PMC5540273 (PLoS ONE, 2017)
